For this experiment, the system named is K562 SF3B1 K700E vs K562 SF3B1 WT. The experiment is described as follows: surviving fraction ratio K562 SF3B1 K700E / K562 SF3B1 WT (each relative to DMSO); higher = less selective killing of SF3B1 K700E cells. As to conditions: 5 days. Put shortly: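 Isogenic K562 cells carrying an engineered SF3B1 hotspot allele and matched SF3B1 wild-type cells were screened against an in-house 80-compound library in 384-well plates. Plates were seeded at 250 cells per well, and compounds were added 24 h later at 0.5, 1, 5, 10, 50, 100, 500 and 1,000 nM, with continuous culture for 5 d. Viability was read by CellTiter-Glo. The value is the mutant-to-wild-type ratio of surviving fractions, each normalised to DMSO.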

Each structure is given as a SMILES string.

Take `C[C@]12O[C@H](C[C@]1(O)CO)n1c3ccccc3c3c4c(c5c6ccccc6n2c5c31)CNC4=O` [lestaurtinib]: the “surviving fraction ratio K562 SF3B1 K700E / K562 SF3B1 WT” value (0.1nM) is 0.691; the “surviving fraction ratio K562 SF3B1 K700E / K562 SF3B1 WT” value (0.2nM) came to 0.885; the “surviving fraction ratio K562 SF3B1 K700E / K562 SF3B1 WT” value (1nM) is 0.8; the “surviving fraction ratio K562 SF3B1 K700E / K562 SF3B1 WT” value (2nM) worked out at 0.895; the “surviving fraction ratio K562 SF3B1 K700E / K562 SF3B1 WT” value (10nM) was 0.877; the “surviving fraction ratio K562 SF3B1 K700E / K562 SF3B1 WT” value (20nM) was found to be 0.855. Further, the “surviving fraction ratio K562 SF3B1 K700E / K562 SF3B1 WT” value reads like this: (100nM) 0.823; (200nM) 0.907.
For `COc1cc2ncnc(Nc3ccc(F)c(Cl)c3)c2cc1NC(=O)/C=C/CN1CCCCC1`, the “surviving fraction ratio K562 SF3B1 K700E / K562 SF3B1 WT” value turned out to be 0.911 (0.5nM); 0.948 (1nM); 0.89 (5nM); 0.805 (10nM); 0.886 (50nM); 0.945 (100nM). Also, the “surviving fraction ratio K562 SF3B1 K700E / K562 SF3B1 WT” value by setting is: (500nM) 0.756; (1000nM) 0.642.
Regarding `CCC1=C[C@@H]2CN(C1)Cc1c([nH]c3ccccc13)[C@@](C(=O)OC)(c1cc3c(cc1OC)N(C)[C@H]1[C@@](O)(C(=O)OC)[C@H](OC(C)=O)[C@]4(CC)C=CCN5CC[C@]31[C@@H]54)C2` [vinorelbine], the “surviving fraction ratio K562 SF3B1 K700E / K562 SF3B1 WT” value by setting is: (0.5nM) 1.02; (1nM) 0.921; (5nM) 0.475; (10nM) 0.385; (50nM) 1.53; (100nM) 1.9. Also, the “surviving fraction ratio K562 SF3B1 K700E / K562 SF3B1 WT” value is, setting by setting: (500nM) 1.97; (1000nM) 1.89.
`CCc1cc(Nc2nccc(-c3c(-c4ccc(OC)c(C(=O)Nc5c(F)cccc5F)c4)nc4ccccn34)n2)c(OC)cc1N1CCC(N2CCN(S(C)(=O)=O)CC2)CC1`: the “surviving fraction ratio K562 SF3B1 K700E / K562 SF3B1 WT” value amounted to 0.969 (0.5nM); 0.921 (1nM); 0.92 (5nM); 0.907 (10nM); 0.817 (50nM); 0.805 (100nM). Also, the “surviving fraction ratio K562 SF3B1 K700E / K562 SF3B1 WT” value was found to be 0.824 (500nM) and 0.842 (1000nM).
Regarding `CCCCCCCCCCCCCCCC(=O)Nc1ccn([C@@H]2O[C@H](CO)[C@@H](O)[C@@H]2C#N)c(=O)n1` [sapacitabine], the “surviving fraction ratio K562 SF3B1 K700E / K562 SF3B1 WT” value by setting is: (1nM) 0.911; (10nM) 1.11; (100nM) 0.745; (1000nM) 1.78.
As for `CN1CCN(c2nc(C3=C(c4c[nH]c5ccccc45)C(=O)NC3=O)c3ccccc3n2)CC1` [Sotrastaurin/AEB071], the “surviving fraction ratio K562 SF3B1 K700E / K562 SF3B1 WT” value was found to be 0.816 (0.5nM); 0.804 (1nM); 0.847 (5nM); 0.854 (10nM); 0.889 (50nM); 0.979 (100nM). For the same compound, the “surviving fraction ratio K562 SF3B1 K700E / K562 SF3B1 WT” value (500nM) was determined as 0.955 and the “surviving fraction ratio K562 SF3B1 K700E / K562 SF3B1 WT” value (1000nM) turned out to be 0.896.
For the compound `O=C1NC(=NCc2cccs2)S/C1=C\c1ccc2ncccc2c1`, the “surviving fraction ratio K562 SF3B1 K700E / K562 SF3B1 WT” value by setting is: (0.2nM) 0.909; (0.4nM) 0.855; (2nM) 0.878; (4nM) 0.842; (20nM) 1.02; (40nM) 0.921. The “surviving fraction ratio K562 SF3B1 K700E / K562 SF3B1 WT” value runs as follows: (200nM) 0.844; (400nM) 0.909.
Take `COCC[n+]1c2c(n(Cc3cnccn3)c1C)C(=O)c1ccccc1C2=O`: the “surviving fraction ratio K562 SF3B1 K700E / K562 SF3B1 WT” value is 0.819 (0.5nM); 0.805 (1nM); 1.33 (5nM); 1.8 (10nM); 1.14 (50nM); 0.899 (100nM). For the same compound, the “surviving fraction ratio K562 SF3B1 K700E / K562 SF3B1 WT” value (500nM) was 0.84 and the “surviving fraction ratio K562 SF3B1 K700E / K562 SF3B1 WT” value (1000nM) is 0.809.
As for `COc1ccc(-c2cc3c(C)nc(N)nc3n([C@H]3CC[C@H](OCCO)CC3)c2=O)cn1`, the “surviving fraction ratio K562 SF3B1 K700E / K562 SF3B1 WT” value by setting is: (0.5nM) 1.06; (1nM) 1.14; (5nM) 0.92; (10nM) 1; (50nM) 0.958; (100nM) 0.868. In addition, the “surviving fraction ratio K562 SF3B1 K700E / K562 SF3B1 WT” value (500nM) came to 1.37 and the “surviving fraction ratio K562 SF3B1 K700E / K562 SF3B1 WT” value (1000nM) came to 1.58.
For the compound `COc1cc2nccc(Oc3ccc(NC(=O)NC4CC4)c(Cl)c3)c2cc1C(N)=O` [Lenvatinib], the “surviving fraction ratio K562 SF3B1 K700E / K562 SF3B1 WT” value is, setting by setting: (0.5nM) 0.728; (1nM) 0.787; (5nM) 0.763; (10nM) 0.755; (50nM) 0.815; (100nM) 0.834. The “surviving fraction ratio K562 SF3B1 K700E / K562 SF3B1 WT” value (500nM) turned out to be 0.71 and the “surviving fraction ratio K562 SF3B1 K700E / K562 SF3B1 WT” value (1000nM) was found to be 0.674.
Take `CO[C@H]1C[C@@H]2CC[C@@H](C)[C@@](O)(O2)C(=O)C(=O)N2CCCC[C@H]2C(=O)O[C@H]([C@H](C)C[C@@H]2CC[C@@H](OCCO)[C@H](OC)C2)CC(=O)[C@H](C)/C=C(\C)[C@@H](O)[C@@H](OC)C(=O)[C@H](C)C[C@H](C)/C=C/C=C/C=C/1C` [everolimus]: the “surviving fraction ratio K562 SF3B1 K700E / K562 SF3B1 WT” value was found to be 0.697 (0.5nM); 0.655 (1nM); 0.712 (5nM); 0.806 (10nM); 0.702 (50nM); 0.697 (100nM). For the same compound, the “surviving fraction ratio K562 SF3B1 K700E / K562 SF3B1 WT” value worked out at 0.824 (500nM) and 0.967 (1000nM).
Take `Cc1ccc(-c2cc(C(F)(F)F)nn2-c2ccc(S(N)(=O)=O)cc2)cc1` [celecoxib]: the “surviving fraction ratio K562 SF3B1 K700E / K562 SF3B1 WT” value runs as follows: (0.5nM) 0.751; (1nM) 0.819; (5nM) 0.804; (10nM) 0.813; (50nM) 0.673; (100nM) 0.736. In addition, the “surviving fraction ratio K562 SF3B1 K700E / K562 SF3B1 WT” value came out at 0.79 (500nM) and 0.698 (1000nM).
As to `COc1cc2c(Oc3ccc(NC(=O)C4(C(=O)Nc5ccc(F)cc5)CC4)cc3F)ccnc2cc1OCCCN1CCOCC1` [Foretinib], the “surviving fraction ratio K562 SF3B1 K700E / K562 SF3B1 WT” value by setting is: (0.5nM) 0.742; (1nM) 0.75; (5nM) 0.797; (10nM) 0.729; (50nM) 0.775; (100nM) 0.561. Moreover, the “surviving fraction ratio K562 SF3B1 K700E / K562 SF3B1 WT” value reads like this: (500nM) 1.02; (1000nM) 0.913.

For the origin of these results see the supplement of paper PMC10412459.
